Source: PubChem BioAssay
NLRP3 yeast inh – NALP3 inhibition in yeast; Yeast reconstituted NLRP3/ASC/caspase-1, beta-gal luminescence, 24 h; inhibition, % at 10 µM; 330,000 tested, 0.39% active; AID 2825;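 active = inhibition of 50% or more; inactive = inhibition below 50%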;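 note: plate controls were induced DMSO wells for no effect and uninduced yeast grown without galactose for full effect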
tim10-1 inh – tim10-1 yeast growth inhibition; S. cerevisiae tim10-1 ts strain growth, BacTiter-Glo, 24 h; inhibition, % at 20 µM; 330,000 tested, 2.2% active; AID 463190;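 active = inhibition of at least 40%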;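 note: mutant grown at 25 °C; 0% = DMSO wells with yeast and 100% = wells holding no yeast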
TIM10 inh – TIM10 yeast growth inhibition; S. cerevisiae TIM10 strain growth, BacTiter-Glo luminescence, 24 h; 330,000 tested, 1.4% active; AID 463195; inhibition, % at 10 µM;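 active = inhibition of 40% or more at the single tested concentration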;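 note: wild-type TIM10 isogenic control strain grown at permissive 25 °C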
SKKanGAS inh – blocks kanamycin growth of S. pyogenes SKKanGAS strain; BacTiter-Glo, 6 h; inhibition, % at 7.5 µM; 300,000 tested, 1.3% active;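 active = mean replicate score, as percent of positive control median, at least 50; inconclusive = mean below 50 but one replicate at or above 50; inactive = mean and every replicate below 50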;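 note: strain carries kanamycin resistance gene driven by streptokinase promoter and grows in 40 µg/ml kanamycin; loss of luminescence reflects streptokinase promoter inhibition or plain growth inhibition; 0% = median of DMSO wells and 100% = positive control at its reference dose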
tim23-1 inh – inhibits growth of tim23-1 mutant yeast | inhibition, % at 20 µM | S. cerevisiae tim23-1 growth, BacTiter-Glo luminescence, 24 h | 330,000 tested, 1.3% active;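 active = growth inhibition of the mutant yeast at or above 50%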;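 note: temperature-sensitive mutant grown at 25 °C; plate controls were DMSO-treated mutant yeast for no effect and medium wells lacking yeast for full effect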
PfHsp90 yeast 2 – reduces growth (ATP signal) of yeast expressing P. falciparum Hsp90. S. cerevisiae expressing PfHsp90, BacTiter-Glo ATP, 48 h; yeast lacking PDR1 and PDR3 efflux regulators. inhibition, % at 9.4 µM. 310,000 tested, 0.32% active. AID 504621;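 active = every replicate shows inhibition above about 80%, whatever the replicate mean, limit read from the data; inconclusive = mean inhibition reaches the set limit but some replicate falls short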;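 note: 0% = DMSO neutral controls and 100% = 20 µM radicicol positive controls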
The depositor's hits bear a star; ? = inconclusive; nt = no result shown. Shown are actives, neighbours in structure and some others; about 4.5% of the full set was active somewhere.

SMILES	NLRP3 yeast inh	tim10-1 inh	TIM10 inh	SKKanGAS inh	tim23-1 inh	PfHsp90 yeast 2
O=C(c1cnc(-c2ccccc2)s1)c1ccc(Cl)cc1Cl	3	12	28	57*	28	-7
COC(=O)c1cc(-c2ccc(Br)cc2)c2c(=O)n(C)c(=O)n(C)c2n1	20	-7	-8	52*	7	9
COc1ccc(S(=O)(=O)Nc2cc3c4c(oc3c3ccccc23)CC(C)(C)CC4=O)cc1	15	23	40	53*	34	nt
Cc1cccc(N2CCN(S(=O)(=O)c3c(C)noc3/C=C/N(C)C)CC2)c1C	8	39	23	15	37	111*
Cc1ccc(-c2nnc(Oc3cccc(C)c3)c3ccccc23)cc1	10	34	19	21	23	34
COc1ccc(CNC(=S)NCc2ccc(OC(C)C)cc2)cc1	16	34	9	-4	1	4
CCOC(=O)C1=C(O)c2ccccc2C(=O)/C1=C\c1ccc(CC)cc1	nt	nt	nt	81*	nt	-3
Cc1cc(C(=O)NCC(=O)OC(C(=O)Nc2cc(C(F)(F)F)ccc2Cl)c2ccccc2)ccc1[N+](=O)[O-] (stereo not given)	-17	13	24	53*	17	2
Cc1onc(-c2ccccc2)c1C(=O)NC(=S)NNC(=O)c1cc(-c2ccc(F)cc2)n[nH]1	15	20	-7	119*	21	-6
Cc1nnc(N=c2ssnc2Cl)o1	12	27	28	nt	39	143*
Fc1ccc(C2C3=C(Nc4ncnn42)c2ccccc2OC3c2ccncc2)cc1 (stereo not given)	-5	28	22	28	23	-22
CCCOc1ccc(Cc2c(Cl)nc(SC)nc2OC)cc1	9	9	10	53*	-8	-7
OCC[C@@H]1C[C@H](O)[C@@H](O)[C@@]2(CCCc3ccccc3O2)O1	11	0	14	7	17	6
CC(C)CN(Cc1cc(=O)oc2cc(-c3ccccc3)c(O)cc12)CC(C)C	14	15	23	76*	22	-18
CC1=NN(C(N)=S)C(=O)C1N=Nc1c(Cl)cc([N+](=O)[O-])cc1Cl (stereo not given)	45	40	11	50*	38	0
CC1(C)N=C(SCC(=O)Nc2ccc(Cl)cc2)C(c2ccc(Cl)cc2)=N1	40	30	34	0	28	110*
CCCOc1ccc(C(=O)NNC(=S)NC(=O)c2ccccc2)cc1	13	-7	-4	107*	-3	25
O=C(O)c1cccc2c1Cc1cc([N+](=O)[O-])ccc1-2	nt	nt	nt	nt	nt	115*
CCOC(=O)c1sc(N2C(=O)C(O)=C(C(=O)c3ccco3)C2c2cccc([N+](=O)[O-])c2)nc1C (stereo not given)	nt	nt	nt	65*	nt	-22
CC1=C(C(=O)Nc2ccc([N+](=O)[O-])cc2)C(c2cccc(C(F)(F)F)c2)NC(=S)N1c1ccccc1 (stereo not given)	-10	26	30	50*	29	nt
Cc1ccc(NC(=O)c2cccnc2)cc1C	28	-9	0	7	10	9
CC1(C)N=C(N)N=C(N)N1c1ccc(Oc2ccc(Cl)cc2)c(Cl)c1	-1	16	-1	94*	4	9
CC(C)(CNC(=O)C1c2ccccc2-c2ccccc21)N1CCOCC1	-5	-2	5	-2	11	-16
CCc1ccc(S(=O)(=O)/N=C2\C=C(Nc3cccc(C(=O)O)c3)C(=O)c3ccccc32)cc1	33	23	27	106*	32	8
CC(=O)N1CCN(c2ccccc2NC(=O)c2cc3ccccc3o2)CC1	8	10	-11	7	24	3
SMILES	NLRP3 yeast inh	tim10-1 inh	TIM10 inh	SKKanGAS inh	tim23-1 inh	PfHsp90 yeast 2
COc1ccc(NC(C)C(=O)N/N=C/c2c(O)ccc3ccccc23)cc1 (stereo not given)	16	-16	9	97*	13	15
O=C(CC(CC(=O)c1ccccc1)c1ccccn1)c1ccccc1	nt	nt	nt	nt	nt	7
CSc1nc(SCC(=O)O)c2sc3nc(-c4ccccc4)c4c(c3c2n1)CCC4	nt	nt	nt	68*	nt	-20
CC(C)Cn1c(=O)c(C(=O)N/N=C/c2cccc(F)c2)c(O)c2ccccc21	4	-2	-6	64*	-3	-8
CNC[C@H](CC1CCCCC1)NC[C@H](Cc1ccccc1)NCCC12CC3CC(CC(C3)C1)C2	43	35	-75	98*	-97	0
CCOC(=O)Nc1ccc(OCc2nnc3c4ccccc4c(C)nn23)cc1	6	21	9	94*	27	nt
O=C(NCC(c1ccco1)N1CCCC1)c1cc2ccccc2s1 (stereo not given)	8	-16	-5	nt	11	3
COc1cc(Br)cc(/C=N/NC(=O)Cc2ccc(C(F)(F)F)cc2[N+](=O)[O-])c1O	16	13	18	98*	6	-19
CSCc1nnc(NC(=O)c2ccc(S(=O)(=O)N(CC(C)C)CC(C)C)cc2)o1	nt	nt	nt	80*	nt	nt
Oc1cccc(/C=C/c2ccc3cccc(O)c3n2)c1	21	24	35	57*	47	-35
CN(CC1CCOCC1)C(=O)CC1C(=O)NCCN1CC(c1ccccc1)c1ccccc1 (stereo not given)	8	2	7	0	7	4
CCCCCC(=O)N/N=C/c1ccc([N+](=O)[O-])o1	13	22	26	4	22	-18
CCN(CC)S(=O)(=O)c1cc(NC(=O)COC(=O)c2c(C)noc2C)ccc1C	11	13	4	nt	25	22
CCOc1ccccc1-n1ccn(CC(=O)Nc2ccc(Br)cc2F)c(=O)c1=O	15	8	12	2	12	-8
CC(=O)/C(=N\Nc1ccccc1)Sc1cccc2cccnc12	2	15	13	0	27	7
O=C(CCc1ccccc1)Nc1ncn[nH]1	13	3	0	-5	13	18
Cc1cc(C)n(Cc2ccc(Cl)cc2Cl)c(=O)c1S(=O)(=O)c1ccccc1	4	25	-11	57*	14	nt
S=c1[nH]nc(-c2cc(-c3ccccc3)n[nH]2)n1/N=C/c1cccc(Cl)c1	23	39	24	60*	24	11
CS(=O)(=O)n1nc(-c2ccc(Cl)cc2)nc1N	9	15	3	-2	17	-14
Cc1cccc(NC(=S)N2CCN(S(C)(=O)=O)CC2)c1	11	-9	5	-4	-3	-4
CN(CC(=O)Nc1cccc(F)c1)C(=O)c1cn(-c2ccccc2)nc1-c1ccc(Cl)cc1	23	33	18	nt	44	98*
